Source: PubChem BioAssay (National Center for Advancing Translational Sciences (NCATS))
MARV entry inh: qHTS for Inhibitors of binding or entry into cells for Marburg Virus. hit rate 6.5% among 18,000. Potency, µM (doses to about 49.2 µM), without a hit: top-dose activity change, negative = inhibition, most hits filed as inhibitors. Marburg virus pseudotype entry/binding inhibition, cell-based
Lassa entry: qHTS for Inhibitors of binding or entry into cells for Lassa Virus. hit rate 4.1% among 18,000. AID 720533, 2013. Potency, µM (titrated, usually from 49.2 µM), without a hit: top-dose activity change, negative = inhibition, hits mostly inhibitors. Lassa virus pseudotyped entry inhibition, cell-based qHTS
* hit, by the source's call; ! = a repeat was not active; [ ] = remark or other dose. The list is not random: actives were taken first. Their share in the collection is about 8.6%. Calls come from the whole dose curve; tested in HEK293 cells. % is set by controls: 0 for no effect and ±100 for the full control effect; potency is the fitted concentration of half-maximal effect.

How did CO/C1=C\C(C)=C\[C@@H](C)[C@@H](O)[C@@H](C)C/C(C)=C/C=C\[C@H](OC)C([C@@H](C)[C@@H](O)[C@H](C)[C@@]2(O)C[C@@H](O)[C@H](C)C(C(C)C)O2)OC1=O (some centres undefined) do in these assays?
MARV entry inh: 0.015µM*; Lassa entry: 0.023µM*

What do the screens show for `Cc1ccc(S(=O)(=O)NCl)cc1`?
MARV entry inh: -13%; Lassa entry: -10%

What do the screens show for `Cc1ccc2[nH]c(-c3cccc(F)c3)cc(=O)c2c1`?
MARV entry inh: inconclusive; Lassa entry: 9%

What do the screens show for `COc1ccccc1-c1ccnc(-n2ncc(C(=O)NCC3(N4CCOCC4)CCCC3)c2C)n1`?
MARV entry inh: -13%; Lassa entry: -3%

Results for COc1ccc2ncn(-c3cc(OC(C)c4ccccc4C(F)(F)F)c(C(N)=O)s3)c2c1 (centres undefined) ?
MARV entry inh: 0.89µM*; Lassa entry: inconclusive

What do the screens show for `Nc1ccc(S(=O)(=O)Nc2ccccc2)cc1`?
MARV entry inh: 6%; Lassa entry: -14%

Results for O=c1oc2c(O)c(O)cc3c(=O)oc4c(O)c(O)cc1c4c23 ?
MARV entry inh: 1µM*; Lassa entry: -2%

How did COC1=C2C[C@H](C)C[C@H](OC)[C@H](O)[C@@H](C)/C=C(/C)[C@H](OC(N)=O)[C@@H](OC)/C=C\C=C(\C)C(=O)NC(=CC1=O)C2=O do in these assays?
MARV entry inh: 23%; Lassa entry: 5%

How did O=C(NCCc1nnc2n1CCN(Cc1ccsc1)CC2)c1ccc(F)cc1 do in these assays?
MARV entry inh: 0%; Lassa entry: -3%

Results for COC(=O)N[C@@H](c1cccc(C)c1)[C@]1(C(=O)OC)CCCC1=O ?
MARV entry inh: inconclusive; Lassa entry: 11%[8.59 µM]

What do the screens show for `CC(=O)C1=C(C)C[C@@]2(CC1)C(=O)[C@H](Cc1ccccc1)N(Cc1ccccc1)S2(=O)=O`?
MARV entry inh: -17%; Lassa entry: 7%

How did CC(CC(c1ccccc1)c1ccccc1)NC(C)(C)C (centres undefined) do in these assays?
MARV entry inh: 13µM*; Lassa entry: inconclusive

How did CCCC[C@@H](C=O)NC(=O)[C@H](CC(C)C)NC(=O)[C@H](CC(C)C)NC(C)=O do in these assays?
MARV entry inh: 0.089µM*; Lassa entry: 10µM*

How did C=CS(=O)(=O)O do in these assays?
MARV entry inh: 22µM*; Lassa entry: -14%

Results for C[C@@H]1[C@@H](c2ccccc2)Oc2c(Cl)cccc2S(=O)(=O)N1Cc1cccc(F)c1 ?
MARV entry inh: -45%; Lassa entry: -18%

What do the screens show for `Cn1cc(CNC2CCN(c3cccc(NC(=O)c4cccnc4)c3)CC2)cn1`?
MARV entry inh: -17%; Lassa entry: -6%

Results for OC(c1ccccc1)(c1ccccc1)C1CCNCC1 ?
MARV entry inh: -25%[17.8 µM]; Lassa entry: -1%[17.8 µM]

Results for c1ccc2sc(N3CCN(Cc4ccc5c(c4)OCO5)CC3)nc2c1 ?
MARV entry inh: 8%; Lassa entry: 34%

Results for Cc1cnc(CNc2ncnc3ccc(-c4ccccc4CN(C)C)cc23)cn1 ?
MARV entry inh: -23%; Lassa entry: 1%

Results for CCN1C(=NCc2cccc(C(F)(F)F)c2)NC(c2cccc(F)c2)C(C(=O)OC)=C1C (centres undefined) ?
MARV entry inh: 36%[8.59 µM]; Lassa entry: 12%[8.59 µM]

Results for CCCCNc1ccc(C(=O)OCCN(C)C)cc1 ?
MARV entry inh: inconclusive; Lassa entry: -2%

How did COCCN1C(=O)NC(c2cccc(F)c2)C(C(C)=O)=C1C (centres undefined) do in these assays?
MARV entry inh: -6%[8.59 µM]; Lassa entry: 5%[8.59 µM]

Results for Cn1cnc2c(F)c(Nc3ccc(Br)cc3Cl)c(C(=O)NOCCO)cc21 ?
MARV entry inh: 8%; Lassa entry: 9%

Results for CC1(C)CN(C2CCCCC2)C(=O)[C@@H]1CC(=O)Nc1ccc(Br)cc1 ?
MARV entry inh: 9%; Lassa entry: -28%

What do the screens show for `CC(C)[C@H]1COc2cc(Br)ccc2S(=O)(=O)N1C(=O)c1ccc(F)cc1F`?
MARV entry inh: 26%; Lassa entry: -5%

Results for O=C1C=C2C(=CCOC2O)O1 (centres undefined) ?
MARV entry inh: 1.1µM*; Lassa entry: 3.2µM*

How did COc1cccc(-c2nc3cc4c(cc3cc2CN(C(=O)c2cccs2)C2CC2)CCC4)c1OC do in these assays?
MARV entry inh: inconclusive; Lassa entry: 13µM*

How did COC(=O)[C@@H]1C[C@@H](NC(=O)c2cccc3c(C)c(C)[nH]c23)CN1Cc1cccc2ccccc12 do in these assays?
MARV entry inh: 1.8µM*; Lassa entry: 3.5µM*

What do the screens show for `CCOc1ccc2c(-c3ccnc(Nc4cccc(C(F)(F)F)c4)n3)cnn2n1`?
MARV entry inh: 8.9µM*

How did CC(CCN1CCCCc2nc(C)c(C)cc21)=NO[C@H](C)c1cn([C@H](CO)Cc2ccccc2)nn1 do in these assays?
MARV entry inh: inconclusive; Lassa entry: 9%[8.59 µM]

Results for CC(CCN1CCCc2nc(C)c(C)cc21)=NOC[C@@H](O)[C@H]1O[C@@H]2OC(C)(C)O[C@H]2[C@@H]1O ?
MARV entry inh: -8%[8.59 µM]; Lassa entry: 35%[8.59 µM]

What do the screens show for `OC(CCN1CCCC1)(c1ccccc1)C1CCCCC1` (centres undefined)?
MARV entry inh: 16µM*; Lassa entry: -20%

How did CN1CCc2c(c3ccccc3n2Cc2ccccc2)C1 do in these assays?
MARV entry inh: 18µM*; Lassa entry: inconclusive

What do the screens show for `C=C(C)C[C@@]1(c2ccccc2)Oc2ccccc2C2=NCCN=C21`?
MARV entry inh: -21%[8.59 µM]; Lassa entry: 7%[8.59 µM]

Results for CC#CC(=O)Nc1cc2c(Nc3ccc(F)c(Cl)c3)ncnc2cn1 ?
MARV entry inh: -16%; Lassa entry: -2%

Results for CCN(CC)CCCN(c1ccccc1)C1Cc2ccccc2C1 ?
MARV entry inh: 3.5µM*; Lassa entry: 8.9µM*

Results for CCCN1CCC(Oc2cc(Nc3nc(Nc4cccc(F)c4C(N)=O)c4cc[nH]c4n3)c(OC)cc2Cl)CC1 ?
MARV entry inh: 10µM*; Lassa entry: inconclusive

What do the screens show for `Cc1cc2c(c(-c3cnccn3)c1)OC(CNC(=O)c1cc(Cl)ccc1F)C2` (centres undefined)?
MARV entry inh: 25µM*; Lassa entry: -2%
